Test results reported in PubChem BioAssay (NCI).
The panel holds about 79,000 compounds, 15% with a hit somewhere; the sample as a whole holds those more often. Unmarked numbers belong to inactive results. Calls of active or inactive are those of the source. No stated cut-off is given here; in the data, active means growth inhibition above about 70%; inactive means the rest.

Test: NCI Yeast Anticancer Drug Screen. Data for the rad14 strain (AID 159);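 further: 0% = growth of vehicle-treated control cultures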
Conditions: S. cerevisiae rad14 strain growth inhibition, active compounds read high
Description: Growth inhibition of yeast strains with defined genetic alterations is measured as a screen for potential anti-cancer activity. Selected strains with alterations in DNA damage repair or cell cycle control were exposed to compounds and growth inhibition was measured relative to vehicle treated controls. The strain used in this assay is rad14

| SMILES | growth inhibition (at 1.2 µM) | growth inhibition (at 3.7 µM) | growth inhibition (at 11.0 µM) | growth inhibition (at 33.0 µM) | growth inhibition (at 100.0 µM) |
| --- | --- | --- | --- | --- | --- |
| O=P(NC1CCCCC1)(OCc1ccccc1)OCc1ccccc1 | -1% | -2% | 4% | 6% | 13% |
| CCCCN(CCCC)C(=O)/C=C/c1ccccc1 | -1% | -9% | -3% | 23% | 65% |
| C=C1CCC(O)C/C1=C/C=C1\CCCC2(C)C1CCC2C(C)CCCC(C)C (stereo not given) | -14% | -27% | -23% | -23% | 38% |
| C/C(=N\Nc1ccc([N+](=O)[O-])cc1[N+](=O)[O-])c1sc(-n2nc(-c3ccccc3)cc2-c2ccccc2)nc1C | -7% | -13% | -15% | -9% | -6% |
| CCC(C)NC1=NCC(C)S1 (stereo not given) | -17% | -15% | -22% | -21% | -25% |
| Cc1ccc2nc(-c3cccc([N+](=O)[O-])c3)oc(=O)c2c1 | -10% | -6% | -4% | -19% | -16% |
| CN(C)/C=C/c1nnc([N+](=O)[O-])s1 | -4% | 2% | 28% | 79% (active) | 99% (active) |
| CC(C)(C)c1ccc(NS(=O)(=O)c2ccc(N)cc2)cc1 | 1% | -1% | 1% | 2% | 40% |
